High-throughput results deposited in PubChem BioAssay by Paczesny and Yang Labs, IUPUI and University of Michigan.
This excerpt belongs to a sample that is enriched for hits.
ST2 inh – blocks human ST2 binding to IL-33. 2.3% of 78,000 active. AlphaLISA ST2-Fc/biotin-IL-33 interaction, 1 h. Q01638. inhibition, % for hits at 17 µM; in the data active = inhibition above about 30%
Target sequence (Q01638 whole entry, looked up): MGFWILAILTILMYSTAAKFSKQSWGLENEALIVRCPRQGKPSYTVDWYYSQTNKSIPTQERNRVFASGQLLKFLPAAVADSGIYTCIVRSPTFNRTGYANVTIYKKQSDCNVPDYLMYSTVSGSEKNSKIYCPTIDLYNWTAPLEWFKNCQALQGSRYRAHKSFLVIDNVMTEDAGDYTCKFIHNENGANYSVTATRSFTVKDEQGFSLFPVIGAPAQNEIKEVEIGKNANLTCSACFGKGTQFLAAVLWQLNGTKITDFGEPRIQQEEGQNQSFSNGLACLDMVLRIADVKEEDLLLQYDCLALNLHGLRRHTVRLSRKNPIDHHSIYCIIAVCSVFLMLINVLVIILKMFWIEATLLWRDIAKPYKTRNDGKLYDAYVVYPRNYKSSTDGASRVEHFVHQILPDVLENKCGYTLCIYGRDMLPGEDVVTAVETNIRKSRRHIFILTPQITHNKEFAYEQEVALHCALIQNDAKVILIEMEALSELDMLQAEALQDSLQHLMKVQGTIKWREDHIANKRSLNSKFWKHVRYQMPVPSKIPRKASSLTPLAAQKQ
* hit, by the source's call; i = inactive.

SMILES	ST2 inh
CCc1cc(C(=O)Cn2cnc3ccccc32)c(O)cc1O	i
CCc1nc(SCC(=O)Nc2nc(-c3ccccc3)cs2)n[nH]1	i
COc1ccc(N2C(=O)NC3CC2(C)Oc2ccc(Br)cc23)c(OC)c1 (stereo not drawn)	i
COC(=O)C1=C(NC(=O)c2cc(Cl)ccc2Cl)CCS1	i
Cc1ccc2c(c1[N+](=O)[O-])C(=O)c1ccccc1C2=O	i
Cc1ccc2c(c1)C1C=CCC1C(c1ccccc1Cl)N2 (stereo not drawn)	33.0%*
NC(=O)C1(N2CCCCC2)CCN(C(=O)C2CCC(=O)N(C3CCCC3)C2)CC1 (stereo not drawn)	i
Cc1nc(CCn2ccnc2-c2ccnc3ccccc23)sc1C	i
O=C1OC(c2cccc([N+](=O)[O-])c2)=N/C1=C\c1ccc(Cl)cc1Cl	i
CN(C)c1nc(-c2ccccc2)nc2c1CCN(C(=O)[C@H](O)c1ccccc1)C2	i
CCOc1ccc(Br)cc1/C=C1\NC(=O)N(Cc2ccc(Cl)cc2)C1=O	i
COc1cc(/C=C2\C(=O)Nc3ccc(Br)cc32)cc(Br)c1O	i
O=Cc1ccccc1OCc1ccccc1F	i
C[C@@H]1C(=O)O[C@H]2[C@H]1CC[C@@]1(C)Cc3sc(Nc4cccnc4)nc3[C@@H](C)[C@H]21	36.0%*
COc1ccc2oc(=O)c(NC(=O)/C=C/c3ccccc3)cc2c1	i
Cc1ccc(N2NC(=O)/C(=C/c3ccc(-c4cccc([N+](=O)[O-])c4)o3)C2=O)cc1C	61.0%*
COc1ccc(C(=O)Nc2cccc(N3CCCS3(=O)=O)c2)cc1OC	i
CC1=NN(c2ccc(Cl)c(Cl)c2)C(=O)/C1=C/c1cccs1	54.0%*
COC(=O)C1C(=O)C2=C(CC1C)NC(C)=C(C(=O)OC(C)C)C2c1cccs1 (stereo not drawn)	i
NS(=O)(=O)c1cc(C(=O)Nc2ccccc2)ccc1Br	i
Cc1cc(Br)c2c3c(c(N)c(=O)[nH]c13)-c1ccccc1C2=O	45.0%*
Cn1c(=O)c(Cc2ccccc2F)nc2ccccc21	i
O=C(C#Cc1ccccc1)Nc1ccc(Cl)cc1	i
COc1cccc(-c2cc(CNC(=O)C(C)(C)NC(=O)c3cccs3)on2)c1	i
Cc1nnc(-c2cccc(-c3cc(NCc4ccccn4)nc4[nH]ccc34)c2)o1	35.0%*
SMILES	ST2 inh
COc1cccc(/C=C2/SC(=Nc3ccccc3)NC2=O)c1OC	i
COc1cc2c(cc1OC)CN(C(=O)C1CCC(=O)N(Cc3ccccn3)C1)CC2 (stereo not drawn)	i
CC(c1cccs1)N(C)C(=O)c1ccc(OC2CCN(Cc3ccccn3)CC2)cc1 (stereo not drawn)	i
CCCc1cc(=O)[nH]c(SCC(=O)Nc2cccc(C(F)(F)F)c2)n1	i
CCc1ccc(-c2nc(CN3CCCC(C(=O)NC4CC4)C3)c(C)o2)cc1 (stereo not drawn)	i
CCOc1ccc([N+](=O)[O-])cc1C1Nc2ccccc2-c2nnc(SC)nc2O1 (stereo not drawn)	i
COc1ccc(C(=O)Nc2sc3c(c2C(N)=O)CCCC3)cc1[N+](=O)[O-]	31.0%*
O=C(NCc1ccco1)[C@H](CSCc1ccccc1)N1Cc2ccccc2C1=O	i
O=C1N=C(N2CCCC2)S/C1=C/c1cccc(O)c1	i
CC(C)c1ccc(NC2CCCN(CC(=O)Nc3cnn(C)c3)C2)cc1 (stereo not drawn)	i
CCN(CCNC(=O)CN1C(=O)/C(=C/c2ccccc2F)Sc2ccccc21)c1ccccc1	42.0%*
COc1ccc(CC(=O)N2CC[C@@H](CC(=O)O)[C@@H](CCN3CCN(c4ccccn4)CC3)C2)cc1	i
COCCNC(=O)c1nn(-c2ccc(OC)c(Cl)c2)c(=O)c2c1c1ccccc1n2C	i
O=C(c1cn(C/C=C/c2ccccc2)nn1)N1CCC(C(O)c2cccs2)CC1 (stereo not drawn)	i
Cc1ccccc1-c1noc(CCC(=O)N(C)Cc2n[nH]c3c2CCC3)n1	i
O=C(CN1C(=O)S/C(=C/c2ccccc2)C1=O)Nc1ccccc1Cl	i
Cc1ccc(C(N)=NC(=NS(=O)(=O)c2ccccc2)c2ccccc2)cc1	i
Cc1nc2ccccc2c2c1C(=O)N(C(C)Cc1ccccc1)C2=O (stereo not drawn)	34.0%*
Cc1ncnc(N2CCC(N3CCCC(C(=O)N4CCCC4)C3)CC2)c1C (stereo not drawn)	i
O=[N+]([O-])c1cccc(C=Nc2nnc(-c3ccccc3)s2)c1	i
O=C(NC1CCCCCC1)c1ccccc1[N+](=O)[O-]	i
COc1cc(/C=C2\C(=O)N(c3ccc(Cl)c(C(=O)O)c3)N=C2C)cc(Br)c1O	75.0%*
COCC1(C(=O)NCc2ccc3c(c2)n(C)c(=O)n3C)CCC1	i
COc1ccc(C(O)=C2C(=O)C(=O)N(CCCN(C)C)C2c2cccs2)c(C)c1 (stereo not drawn)	i
CCOc1ccc(N2C(=O)S/C(=C\c3ccc(OC)cc3)C2=O)cc1	i
COc1cc(/C=C2/C(=O)N(c3ccc(Cl)c(Cl)c3)N=C2C)cc(OC)c1O	35.0%*
COCCCNC(=O)CN1C(=O)/C(=C\c2ccc(C(F)(F)F)cc2)Sc2ccccc21	i
CC(=NCc1ccco1)c1c(-c2ccccc2)[nH]n(-c2nc3ccccc3s2)c1=O	i
